High-throughput results deposited in PubChem by National Center for Advancing Translational Sciences (NCATS).
Shown are actives, neighbours in structure and some others; about 12% of the full set was active somewhere.
JMJD2A Tudor – qHTS Assay for Inhibitors of JMJD2A-Tudor Domain; Lysine-specific demethylase 4A (Homo sapiens), O75164; AlphaScreen JMJD2A-Tudor / H3K4me3 peptide binding; Potency, µM (top dose mostly 114 µM), hits mostly inhibitors; 390,000 compounds, 4.4% hits; also: nearly all actives have a fitted effect of over 50% in size
BAZ2B block – qHTS Assay for Inhibitors of BAZ2B; AID 504333, 2011; Potency, µM (top dose mostly 114 µM), actives largely listed as inhibitors; AlphaScreen BAZ2B-H3K14Ac peptide displacement; 360,000 compounds, 4.4% hits; also: nearly all actives have a fitted effect of over 60% in size
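Inhibition is scored as reduced AlphaScreen emission. The BAZ2B/b-H3(5-23)K14Ac complex (50 nM each) in PBS pH 7.4, 0.01% Tween-20 meets compound (up to 110 uM) for 30 min at RT before bead addition.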
HP1b chromo inh – HTS for Inhibitors of HP1-beta Chromodomain Interactions with Methylated Histone Tails; 390,000 compounds, 0.56% hits; AID 540317, 2011; Potency, µM (highest dose often 114 µM), most hits filed as inhibitors; Chromobox protein homolog 1 (Homo sapiens), P83916; AlphaScreen HP1-beta / biotin-H3K9me3 peptide binding; also: nearly all actives have a fitted effect of over 70% in size
Target sequence (P83916 whole entry, looked up): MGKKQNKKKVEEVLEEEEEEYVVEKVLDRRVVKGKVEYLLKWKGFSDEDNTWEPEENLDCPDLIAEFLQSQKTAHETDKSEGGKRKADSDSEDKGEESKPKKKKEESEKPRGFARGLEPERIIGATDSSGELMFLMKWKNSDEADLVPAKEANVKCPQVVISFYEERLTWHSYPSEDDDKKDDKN
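AlphaScreen: HP1-beta (50 nM) preformed 30 min with biotin-H3(1-18)K9me3 peptide (50 nM) in PBS pH 7.4, 0.01% Tween-20. Compound added for 30 min at RT, then streptavidin donor/nickel chelate acceptor beads (10 ug/mL) for 30 min.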
Sfp inh – qHTS Assay for Inhibitors of Bacillus subtilis Sfp phosphopantetheinyl transferase (PPTase); 310,000 compounds, 3.5% hits; Biochemical Sfp PPTase activity, qHTS; Potency, µM, actives largely listed as inhibitors; AID 1490, 2009;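 also: the enzyme is Sfp with the accession as filed and its product quenches rhodamine fluorescence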
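Sfp 15 nM + cpd, 15 min RT; start w/ rhodamine-CoA 5 uM, BHQ-2-YbbR 12.5 uM (final); 50 mM Hepes pH 7.6, 10 mM MgCl2, 0.01% NP-40, 0.01% BSA; read 525/598 nm at 0 and 30 min.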
G9a block – qHTS Assay for Inhibitors of Histone Lysine Methyltransferase G9a; AID 504332, 2011; 350,000 compounds, 8.8% hits; Histone-lysine N-methyltransferase EHMT2 (Homo sapiens), Q96KQ7; Potency, µM (doses to about 102 µM), most hits filed as inhibitors; G9a H3K9 monomethylation, AlphaScreen, 2 h; also: nearly all actives have a fitted effect of over 75% in size
Target sequence (Q96KQ7 913-1193 limits assumed): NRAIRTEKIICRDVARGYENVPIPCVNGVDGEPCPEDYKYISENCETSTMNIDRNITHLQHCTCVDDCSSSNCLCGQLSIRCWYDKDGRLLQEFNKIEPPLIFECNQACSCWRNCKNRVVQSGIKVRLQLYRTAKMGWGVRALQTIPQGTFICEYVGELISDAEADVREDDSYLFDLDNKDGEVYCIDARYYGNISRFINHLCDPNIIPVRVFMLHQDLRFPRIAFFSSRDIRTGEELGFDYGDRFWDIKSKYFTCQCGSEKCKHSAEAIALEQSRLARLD
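Readings reflect AlphaScreen signal from monomethyl-H3K9 antibody detection. HMT at 20 nM; substrate b-H3K9 500 nM; cofactor SAM 20 uM; 2 h RT reaction; compounds tested as titrations in qHTS with 15 min preincubation.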
A number is an active result; – = inactive; ? = inconclusive; · = no result shown; [ ] = dose if it differs, or a comment. Calls follow the shape of the dose curve; as a rule, active = well fitted curve in the direction sought with a large enough effect; inconclusive = small, poorly fitted or top-dose-only effect, or another doubt; inactive = no such curve, though single readings can be large; an effect the other way counts as inactive or inconclusive.

SMILES	JMJD2A Tudor	BAZ2B block	HP1b chromo inh	Sfp inh	G9a block
N#CC1=C2SCC(O)(c3ccccc3)N2C(=O)CC1c1ccccc1 (centres undefined)	–	?	–	56µM	40µM
c1ccc(CN=C2NN=C(c3ccccc3)CS2)cc1	?	?	–	–	40µM
COC(=O)/C=C1/S/C(=N/NC(=O)c2ccccc2C)NC1=O	?	56µM	–	–	2µM
CCOc1ccc(S(=O)(=O)N(CC(=O)NC2CCCC2)c2ccc(F)cc2)cc1	–	·	–	·	·
Nc1[nH]n(-c2ccccc2)c(=O)c1N=Nc1ccccc1[N+](=O)[O-]	–	–	–	–	–
Cn1cccc1/C=C1\CCC/C(=C\c2cccn2C)C1=O	56.2µM	22.4µM	22.4µM	–	?
CCc1ccc(NC(=O)[C@H](C)NC(=O)C2CCN(C(=O)[C@@H](N)C(C)C)CC2)cc1	–	–	–	–	50µM
O=C(COC(=O)c1ccc(F)cc1Cl)NC1CCS(=O)(=O)C1 (centres undefined)	–	–	–	·	–[2.33 µM]
Cc1ccc(NC(=O)c2cnccn2)c(C)c1	–	–	–	–	·
O=C(Nc1ccc(Cl)cc1F)c1ccc2c(c1)C(=O)N(Cc1ccncc1)C2=O	–	·	–	·	·
Clc1ccc2nc(CN3CCCc4ccccc43)cn2c1	50µM	50µM	–	–	?
O=C1CCCC2(O)C1C(c1cccc(Br)c1)NC(=O)N2Cc1ccccc1 (centres undefined)	–	–	–	?	45µM
COc1ccc(OCCC(=O)Nc2nccs2)cc1	–	–	–	–	–
CCn1nnc2cc(C(=O)Nc3cccc(C(F)(F)F)c3)ccc21	–	–	–	·	–
O=C1/C(=C\c2ccco2)CCC/C1=C\c1ccco1	44.7µM	44.7µM	44.7µM	11.2µM	?
COc1ccc(/C=C/C(=O)NC(=S)NN2CCCCC2c2cccnc2)cc1OC (centres undefined)	–	–	–	–	32µM
N#CC1=C(Nc2ccccc2)SC=C(c2ccc(Cl)c(Cl)c2)N=C1N1CCOCC1	–	?	–	–	–[0.501 µM]
CC(=O)Cc1nsc(NC(=O)c2oc(-c3ccccc3Cl)cc2C)n1	–	–	–	–	–
CCOc1ccc(-n2cc(C(=O)NC(C)C)c3cc(OC)c(OC)cc3c2=O)cc1	20µM	–	–	–	–
CN(C)c1ccc(-c2cccc(C3CC=CC4C3C(=O)N(Cc3ccccc3)C4c3ccc(C(F)(F)F)cc3)c2)cc1 (centres undefined)	?	–	–	–	?
CCn1c2ccccc2c2cc(/C=C(/C#N)C(N)=S)ccc21	20µM	·	?	·	·
O=c1[nH]c(S)nc2sc3c(c12)CCCC3	25.1µM	?	–	44.7µM	1µM
O=C(Nc1ncc2c(n1)-c1ccccc1OC2)c1cccc([N+](=O)[O-])c1	–	–	–	–	?
Cc1ccc(S(=O)(=O)CC(=O)Nc2nc(-c3ccccc3)cs2)cc1	–	–	–	–	–
CC(CC(=O)O)CC1=NS(=O)(=O)c2ccccc2N1 (centres undefined)	–	–	–	–	–
SMILES	JMJD2A Tudor	BAZ2B block	HP1b chromo inh	Sfp inh	G9a block
CCC(C(=O)N1CCCCCC1)n1nc(C)n2c(cc3occc32)c1=O (centres undefined)	–	–	–	–	–
CC1=CC(C)(C)NC(=S)N1c1cccc2ccccc12	–	–	–	–	–
NC(=O)C1CCN(C(=O)C2c3ccccc3C(=O)N3CCc4ccccc4C23)CC1 (centres undefined)	–	?	–	?	79µM
CC(=O)n1nc(-c2cccnc2)nc1NCc1ccc(F)cc1	–	–	–	·	?
Cc1ccc(CNc2ncnc3nc[nH]c23)cc1	–	·	–	·	·
Cc1nn(CCCC(=O)Nc2cccnc2Cl)c(C)c1[N+](=O)[O-]	–	–	–	–	–
Cc1ccc(S(=O)(=O)n2nc(C)c(S(=O)(=O)N3CCOCC3)c2C)cc1	?	?	–	–	35µM
Cc1nc(C)c(C(=O)OCC(=O)NCCc2ccc(F)cc2)s1	–	–	–	·	39.8µM
